Measurements taken from PubChem BioAssay (Tox21).
Records with an inconclusive call do not appear. Calls of active or inactive are those of the source. The call rests on the fitted dose curve; in most records, active means well fitted cell-killing curve with a large enough effect in the repeat runs; inconclusive means weak or mixed curves, or effect the other way; inactive means flat fitted curve, though single readings scatter.

Assay: qHTS RealTime-Glo MT Cell Viability Assay in HepG2 cells - 0 hour (AID 1224889); further: nearly all actives have a fitted effect of over 50% in size
Details: RealTime-Glo luminescence; series mostly up to 76.8 µM; activity change, negative = cytotoxicity: at the top concentration
Procedure, shortened: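 Real-time, nonlytic viability: 600 HepG2 cells/well mixed with NanoLuc enzyme plus prosubstrate; 5 h settle, compound (DMSO) added by pintool; luminescence monitored over 40 h at 37 C.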
On the % scale 0 is the no-effect control and ±100 the full control effect; potency means the concentration at half of the fitted maximal effect.

Compound | activity change, negative = cytotoxicity | Potency
CC(=O)OC1(c2ccccc2)CCN(CCc2ccccc2)CC1 | 1.85% (inactive) | –
CSCCCN=C=S | -0.856% (inactive) | –
CC(C)(C)c1ccc(CSc2cnn(C(C)(C)C)c(=O)c2Cl)cc1 | 9.83% (inactive) | –
C=CCC1=C(C)C(OC(=O)C2C(C=C(C)C)C2(C)C)CC1=O (stereo unspecified) | 2.3% (inactive) | –
O=[N+]([O-])c1c2ccccc2cc2ccccc12 | 1.82% (inactive) | –
O=C(CBr)c1ccc(O)cc1 | 2.83% (inactive) | –
CCCN(CCC)CCc1c[nH]c2ccccc12 | 1.59% (inactive) | –
CC1CCC(C(C)C)C(OC(=O)c2ccccc2N)C1 (stereo unspecified) | -11.5% (inactive) | –
CCOC(=O)c1ccccc1S(=O)(=O)NC(=O)Nc1nc(Cl)cc(OC)n1 | 5.56% (inactive) | –
ClC1=C(Cl)C2(Cl)C3C(Cl)C(Cl)CC3C1(Cl)C2(Cl)Cl (stereo unspecified) | – | inactive
CC(C)(C)C(O)C(Oc1ccc(-c2ccccc2)cc1)n1cncn1 (stereo unspecified) | -9.44% (inactive) | –
CCC(C)c1cc([N+](=O)[O-])cc([N+](=O)[O-])c1OC(=O)C=C(C)C (stereo unspecified) | -20% (inactive) | –
COc1cccc2c1C(=O)c1c(O)c3c(c(O)c1C2=O)C[C@@](O)(C(=O)CO)CC3OC1CC(N2CCOC(OC)C2)C(O)C(C)O1 (stereo partly specified) | 2% [at 35.3 µM] (inactive) | –
[Cl][Sb]([Cl])[Cl] | -21.2% (inactive) | –
CCOP(=S)(OCC)OC(Cl)C(Cl)(Cl)Cl (stereo unspecified) | -3.72% (inactive) | –
CC(Cc1ccc(C(C)(C)C)cc1)CN1C[C@@H](C)O[C@@H](C)C1 (stereo partly specified) | -1.91% (inactive) | –
Clc1ccc(CO/N=C(\Cn2ccnc2)c2ccc(Cl)cc2Cl)c(Cl)c1 | -2.62% [at 35.3 µM] (inactive) | –
CC(=O)/C=C/c1ccc2c(c1)OCO2 | -6.28% (inactive) | –

Compound | activity change, negative = cytotoxicity | Potency
CC(C)CC(C)Nc1ccc(Nc2ccccc2)cc1 (stereo unspecified) | – | 24.1 µM (active)
O=[N+]([O-])c1cc(Cl)ccc1Cl | -19% (inactive) | –
Nc1ccccc1C(=O)Oc1ccc2ccccc2c1 | -0.979% (inactive) | –
COC(=O)N(C(=O)N1CO[C@@]2(C(=O)OC)Cc3cc(Cl)ccc3C2=N1)c1ccc(OC(F)(F)F)cc1 | -0.696% (inactive) | –
COc1ccc(OC)c(C=O)c1 | 0.122% (inactive) | –
CCOP(=O)(NC(C)C)Oc1ccc(SC)c(C)c1 (stereo unspecified) | -0.761% (inactive) | –
ClC1=C(Cl)C2(Cl)C3C(Cl)C=CC3C1(Cl)C2(Cl)Cl (stereo unspecified) | – | inactive
CCCCCCCCc1ccc(O)cc1 | 3.05% (inactive) | –
CC[C@H](C)[C@H]1O[C@]2(C=C[C@@H]1C)C[C@@H]1C[C@@H](C/C=C(\C)[C@@H](O[C@H]3C[C@H](OC)[C@@H](O[C@H]4C[C@H](OC)[C@@H](O)[C@H](C)O4)[C@H](C)O3)[C@@H](C)/C=C/C=C3\CO[C@@H]4[C@H](O)C(C)=C[C@@H](C(=O)O1)[C@]34O)O2 | 4.2% [at 35.3 µM] (inactive) | –
CC(C)(C)c1cc([N+](=O)[O-])cc(C(C)(C)C)c1O | -21.8% (inactive) | –
Cc1cc(C(C)(C)c2cc(C)c(O)c(C)c2)cc(C)c1O | -7.81% (inactive) | –
CC(C)Oc1cccc(NC(=O)c2ccccc2C(F)(F)F)c1 | -21% (inactive) | –
C[C@]12CC[C@@H]3c4ccc(OC(=O)N(CCCl)CCCl)cc4CC[C@H]3[C@@H]1CC[C@@H]2O | -21.2% [at 35.3 µM] (inactive) | –
CC(C)OC(=S)S | 7.03% (inactive) | –
Clc1ccc(CCC(Cn2ccnc2)Sc2c(Cl)cccc2Cl)cc1 (stereo unspecified) | -4.7% [at 35.3 µM] (inactive) | –
ClC1=C(Cl)[C@]2(Cl)[C@@H]3[C@@H]4C[C@@H]([C@H]5O[C@@H]45)[C@@H]3[C@@]1(Cl)C2(Cl)Cl | 1.01% (inactive) | –
CC(=O)c1cc(C(C)(C)C)cc2c1CCC2(C)C | 0.552% (inactive) | –
CCCCOCN(C(=O)CCl)c1c(CC)cccc1CC | -9.39% (inactive) | –
